# Screens from PubChem.
# Hits are enriched below; roughly 3.2% of the tested compounds scored in any of these assays.
# pS6 MEF inh: reduces mTORC1 signaling in Tsc2 and p53 null MEF cells. Potency, µM (doses to about 38.3 µM), inactives show top-dose activity change, negative = inhibition, usual class: inhibitors. actives 0.78% (n = 44,000). Tsc2-/- p53-/- MEF, phospho-rpS6 immunofluorescence/PI, 24 h;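 further: potency means the concentration at half of the fitted maximal effect; plate controls were DMSO for no effect and rapamycin for full effect; nearly all actives have a fitted effect of over 50% in size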
#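 Plate MEFs (Tsc2-/-, p53-/-, empty vector) in DMEM/10% FBS; after 24 h add compound, incubate 24 h at 37 degree Celsius; fix in PFA/TX-100, block, stain phospho-rpS6 and 10 uM PI; scan at 488 nm; report % positive cells.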
# S16 viability: cytotoxicity in S16 Pmp22-F2sN Schwann cells; S16 Pmp22-F2sN Schwann cells viability, CellTiter-Glo, 24 h; Potency, µM (top dose mostly 57.5 µM), for inactives: top-dose activity change, negative = cytotoxicity, actives largely listed as cytotoxic; actives 0.48% (n = 43,000); further: potency means the concentration at half of the fitted maximal effect; on the % scale 0 is the no-effect control and ±100 the full control effect; nearly all actives have a fitted effect of over 65% in size
#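 Used to flag compounds lowering reporter output through toxicity, this quantitative HTS measures ATP-based CellTiter-Glo luminescence in S16 Pmp22-F2sN Schwann cells after 24 h compound exposure at 37C.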
# PMP22 txn: modulates PMP22 transcription in S16 Schwann cells; S16 Pmp22-F2sN Schwann cells (luciferase reporters placed in the Pmp22 gene), FLuc/NLuc coincidence luminescence, 24 h; Potency, µM (series often up to 57.5 µM), for inactives: top-dose activity change, negative = inhibition, most hits filed as inhibitors; actives 2% (n = 43,000); active means clear falling dose curves in both reporters; inconclusive means both reporters move, but less clearly or upward; inactive means either reporter flat; the % is the NLuc reporter signal; further: potency means the concentration at half of the fitted maximal effect; on the % scale 0 is the no-effect control and ±100 the full control effect
#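 Reporter cells (S16 Pmp22-F2sN, 500–1,000 per well) exposed to compounds for 24 h, 37C, 5% CO2; lysis with FLuc read after 10 min, then Stop&Glo and NLuc read after 10 min.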
# p53null 39C kill: p53 null cell cytotoxicity, nonpermissive temperature; Potency, µM (series often up to 46.1 µM), for inactives: at the highest dose activity, negative = cell killing, hits mostly cytotoxic; H1299 p53-null (neo) cells, 39C, ATPlite viability, 24 h; actives 0.97% (n = 55,000); AID 904;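 further: potency means the concentration at half of the fitted maximal effect; 0% = DMSO only and -100% = full killing by 100 µM tamoxifen; nearly all actives have a fitted effect of over 50% in size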
#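 Luminescent ATP signal reported cell survival after H1299 lines (neo, p53 null; or p53 A138V) received up to 46 uM compound and 24 hr incubation at 39C.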
# p53null 32C kill: kills p53 null cells at the permissive temperature; H1299-neo p53 null cells, ATP luminescence, 24 h, 32C; Potency, µM (series often up to 46.1 µM), inactives show at the top dose activity change, negative = cytotoxicity, usual class: cytotoxic; actives 0.62% (n = 55,000); AID 903;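 further: potency means the concentration at half of the fitted maximal effect; 0% = DMSO only and -100% = full killing by 100 µM tamoxifen; nearly all actives have a fitted effect of over 55% in size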
#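 Luminescent ATP readout gave cell viability of p53-null H1299-neo cells after a 24 h compound exposure at the permissive 32C. Titrations ran up to 46 uM, and AC50s were fitted with the standard Hill equation.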
# NLuc saturating: inhibits NanoLuc at saturating substrate, PMP22 counter-screen | shares compounds with PMP22 txn | AID 1508638 | Secreted NLuc enzyme (filtered S16 cell medium), Nano-Glo luminescence | actives 4% (n = 690) | Potency, µM (series often up to 57.5 µM), for inactives: top-dose activity change, negative = inhibition, most hits filed as inhibitors; further: potency means the concentration at half of the fitted maximal effect; on the % scale 0 is the no-effect control and ±100 the full control effect
# NLuc Km ctr: inhibits NanoLuc under Km conditions, PMP22 counter-screen | shares compounds with PMP22 txn | secreted NLuc enzyme, coelenterazine luminescence, Km conditions | Potency, µM (series often up to 57.5 µM), inactives show at the highest dose activity change, negative = inhibition, most hits filed as inhibitors | actives 5% (n = 690); further: potency means the concentration at half of the fitted maximal effect; on the % scale 0 is the no-effect control and ±100 the full control effect
# FLuc counter: counter-screen for PMP22 expression modulators: firefly luciferase inhibition; Potency, µM (doses to about 57.5 µM), for the others: at the top dose activity, negative = inhibition, actives largely listed as inhibitors; shares compounds with PMP22 txn; purified P. pyralis FLuc, luminescence, 10 min; 690 tested, under 10 active; AID 1508640; further: % of control where 0% means no effect
# Target sequence (P08659 whole entry, looked up): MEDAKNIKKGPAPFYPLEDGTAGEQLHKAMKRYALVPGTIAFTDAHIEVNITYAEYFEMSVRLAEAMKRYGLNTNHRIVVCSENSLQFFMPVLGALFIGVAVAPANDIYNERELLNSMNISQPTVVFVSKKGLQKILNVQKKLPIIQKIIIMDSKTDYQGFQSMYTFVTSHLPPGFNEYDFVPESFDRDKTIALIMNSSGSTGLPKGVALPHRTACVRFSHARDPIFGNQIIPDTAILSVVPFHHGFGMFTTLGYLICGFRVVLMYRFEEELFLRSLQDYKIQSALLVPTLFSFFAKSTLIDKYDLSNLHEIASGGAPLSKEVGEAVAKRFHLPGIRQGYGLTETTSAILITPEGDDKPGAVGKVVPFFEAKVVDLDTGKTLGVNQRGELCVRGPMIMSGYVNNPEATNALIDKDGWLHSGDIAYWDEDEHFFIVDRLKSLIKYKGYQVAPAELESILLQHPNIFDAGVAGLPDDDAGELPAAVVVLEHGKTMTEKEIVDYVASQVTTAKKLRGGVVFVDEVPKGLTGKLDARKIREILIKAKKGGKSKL
# S16 viab conf: S16 Schwann cell cytotoxicity, confirmatory; shares compounds with PMP22 txn; S16 Schwann cells viability, CellTiter-Glo ATP luminescence, 24 h; Potency, µM (highest dose often 57.5 µM), for the others: top-dose activity change, negative = viability loss, hits mostly cytotoxic; actives 7% (n = 690); AID 1508641; further: potency means the concentration at half of the fitted maximal effect; on the % scale 0 is the no-effect control and ±100 the full control effect
# PMP22 txn cnf: confirmation of modulators of PMP22 gene transcription in S16 cells; shares compounds with PMP22 txn; S16 Schwann cells Pmp22-F2sN, dual luciferase, 24 h; Potency, µM (titrated, usually from 57.5 µM), for the others: top-dose activity change, negative = inhibition, most hits filed as inhibitors; actives 22% (n = 690); active means clear falling dose curves in both reporters; inconclusive means both reporters move, but less clearly or upward; inactive means either reporter flat; the % is the FLuc reporter signal; further: potency means the concentration at half of the fitted maximal effect
# An asterisk follows results filed as active; ? = inconclusive; nt = not tested or not shown. Unless noted, the call rests on the fitted dose curve; in most records, active means well fitted curve in the direction sought with a large enough effect; inconclusive means small, poorly fitted or top-dose-only effect, or another doubt; inactive means no such curve, though single readings can be large; an effect the other way counts as inactive or inconclusive.
SMILES,pS6 MEF inh,S16 viability,PMP22 txn,p53null 39C kill,p53null 32C kill,NLuc saturating,NLuc Km ctr,FLuc counter,S16 viab conf,PMP22 txn cnf
COc1ccc(CCNC(=O)CCc2c(C)c3cc4c(C)coc4cc3oc2=O)cc1,0%,nt,nt,24%,-10%,nt,nt,nt,nt,nt
Cc1ccc(CN(Cc2cccn2-c2nnc(N3CCCC3=O)s2)C(=O)Nc2ccccc2C(F)(F)F)cc1,0%,?,19µM*,17%,5%,?,?,0%,-2%,-22%
COc1ccc(CCCc2nnc(SCC(=O)Nc3cccc(C)c3)o2)cc1C,3%,19%,5%,-26%,-6%,nt,nt,nt,nt,nt
CC(=O)c1ccc(N2CCN(S(=O)(=O)c3cc(-c4onc(C)c4C)ccc3C)CC2)cc1,-14%,-15%,10µM*,-19%,-10%,?,?,-1%,-9%,-18%
CC(=O)c1cc(-c2ccccc2)n(CC(=O)NC2CCCCCC2)c1C,-5%,-2%,0%,14%,15%,nt,nt,nt,nt,nt
COC(=O)c1ccc(NS(=O)(=O)c2ccc3[nH]c4c(c3c2)CCCC4)cc1,1%,-23%,?,-17%,14%,nt,nt,nt,nt,nt
COc1ccc(-c2cc(C(F)(F)F)nc(NCCc3ccccc3)n2)cc1OC,3%,4%,13µM*,-8%,-5%,-15%,-18%,1%,-18%,1%
CCCc1nn2c(=O)cc(COC(=O)c3ccccc3NC(=O)c3ccc(OCC)cc3)nc2s1,-2%,-14%,?,?,-8%,nt,nt,nt,nt,nt
